Data on seven molecules can be found in PubChem BioAssay (Tox21).

Each structure is given as a SMILES string. Records with an inconclusive call do not appear. Active and inactive are the calls of the source. Unless noted, calls follow the shape of the dose curve; as a rule, active = well fitted curve in the direction sought with a large enough effect in the repeat runs; inconclusive = weak or mixed curves; inactive = no such curve, though single readings can be large; an effect the other way counts as inactive or inconclusive.

Test [1] in a line: qHTS assay to test for compound auto fluorescence at 535 nm (green) in HEK293 cells (AID 720680). Background: Quantitative high-throughput screening tests each substance at several concentrations.
A short description of test [2]: qHTS assay to test for compound auto fluorescence at 460 nm (blue) in HEK293 cell free culture (AID 720681). The method, boiled down:
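Test compounds were pinned into cell-free culture medium (DMEM with 10% FBS) and fluorescence was read directly at Ex/Em 405/460 nm. Signals were expressed as fluorescence equivalents of triamterene, with DMSO vehicle as control.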

Test [3] is described as follows: qHTS assay to test for compound auto fluorescence at 535 nm (green) in HEK293 cell free culture (AID 720682). The essentials:
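Fluorescein serves as the green reference fluorophore; each compound's intrinsic emission at 535 nm (excitation 485 nm) is reported as an equivalent amount of that dye, measured in serum-containing DMEM without cells.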

The nature of test [4]: qHTS assay to test for compound auto fluorescence at 590 nm (red) in HEK293 cell free culture (AID 720683). The essentials: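 Tox21 10K library compounds were pinned into cell-free DMEM with 10% FBS and fluorescence was read at excitation 540 nm. Activity is expressed as Rose Bengal sodium equivalency.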
A short description of test [5]: qHTS assay to test for compound auto fluorescence at 590 nm (red) in HepG2 cell free culture (AID 720684). The essentials: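 Ex 540 / Em 590 nm read of compound in cell-free MEM (10% FBS). Rose Bengal sodium reference.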
The nature of test [6]: qHTS assay to test for compound auto fluorescence at 460 nm (blue) in HepG2 cell free culture (AID 720685). The method, boiled down: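 Cell-free plates of MEM plus 10% FBS received 23 nL compound or DMSO vehicle; blue-channel (405/460 nm) intensity scored against triamterene as reference fluorophore.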
A short description of test [7]: qHTS assay to test for compound auto fluorescence at 535 nm (green) in HepG2 cell free culture (AID 720686).
Test [8] is described as follows: qHTS assay to test for compound auto fluorescence at 460 nm (blue) in HepG2 cells (AID 720687). The method, boiled down: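 Cells (2,000/well in MEM with 10% FBS) attached overnight at 37 C, then were exposed to compound or DMSO for 1 hr at 37 C, 5% CO2. Fluorescence read at Ex/Em 405/460 nm, expressed as triamterene-equivalent signal.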
Test [9] concerns the target Glucocorticoid receptor (Homo sapiens) (UniProt P04150). The test can be described thus: qHTS assay to identify small molecule agonists of the glucocorticoid receptor (GR) signaling pathway (AID 720691; active = well fitted activation curve with a large enough effect in the signal ratio in the repeat runs, not every such curve was filed as active; the % refers to the signal ratio). Conditions: GR-bla HeLa, beta-lactamase reporter ratio, 18 h; activation: at 62.4 µM (top of the series). The essentials:
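Agonist-mode qHTS in HeLa cells stably expressing a glucocorticoid-response-element beta-lactamase reporter. Fluorescence intensity read with FRET substrate (2 h, room temperature) after 18 h compound treatment at 37 C.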

The target is the same in test [10]. The experiment in a line: qHTS assay to identify small molecule antagonists of the glucocorticoid receptor (GR) signaling pathway (AID 720692; active = well fitted inhibition curve with a large enough effect in the signal ratio in the repeat runs, not every such curve was filed as active; the % refers to the signal ratio). The method, boiled down: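 Inhibition of dexamethasone-driven (5 nM final) beta-lactamase expression was measured in GRE-reporter HeLa cells over 18 h at 37C. Fluorescence was read after 2 h with the B/G FRET substrate at room temperature.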

Test [11] in a line: qHTS assay to identify small molecule antagonists of the glucocorticoid receptor (GR) signaling pathway - cell viability counter screen (AID 720693). Also: nearly all actives have a fitted effect of over 55% in size.
Test [12] is described as follows: qHTS assay for identifying genotoxic compounds that show differential cytotoxicity against isogenic chicken DT40 cell lines with known DNA damage response pathways - wild type cell line (AID 743012). Also: nearly all actives have a fitted effect of over 60% in size. Also: potency is read from the fitted curve at half-maximal effect. The essentials: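 Viability by ATP luminescence (CellTiter-Glo, 30 min RT) after 40 h compound treatment at 37 C/5% CO2, using 300 parental DNA repair-proficient DT40 cells per well.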

The nature of test [13]: qHTS assay for identifying genotoxic compounds that show differential cytotoxicity against isogenic chicken DT40 cell lines with known DNA damage response pathways - Rev3 mutant cell line (AID 743014). Also: nearly all actives have a fitted effect of over 55% in size. Also: potency is read from the fitted curve at half-maximal effect.
Test [14] is described as follows: qHTS assay for identifying genotoxic compounds that show differential cytotoxicity against isogenic chicken DT40 cell lines with known DNA damage response pathways - Rad54/Ku70 mutant cell line (AID 743015). Also: nearly all actives have a fitted effect of over 60% in size. Also: potency is read from the fitted curve at half-maximal effect.
Test [15] in a line: qHTS assay to identify small molecule antagonists of the androgen receptor (AR) signaling pathway using the MDA cell line - cell viability counter screen (AID 743041; also: nearly all actives have a fitted effect of over 45% in size). The method, boiled down:
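In this qHTS counter assay, fluorescence intensity after CellTiter-Fluor addition indicated viability of MDA-kb2 AR-luc cells given compounds and R1881 for 16 h at 37C.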

A short description of test [16]: qHTS assay to identify small molecule antagonists of the androgen receptor (AR) signaling pathway - cell viability counter screen (AID 743033; also: nearly all actives have a fitted effect of over 45% in size).
Test [17] addresses Androgen receptor (Homo sapiens) (UniProt P10275). The test can be described thus: qHTS assay to identify small molecule antagonists of the androgen receptor (AR) signaling pathway (AID 743035; active = well fitted inhibition curve with a large enough effect in the signal ratio in the repeat runs, not every such curve was filed as active; the % refers to the signal ratio). The essentials:
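Antagonist mode: AR-bla HEK293 cells co-treated with test compounds and agonist R1881 for 16 h at 37C, 5% CO2. Beta-lactamase activity read as FRET fluorescence after 2 h room-temperature substrate loading.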

Test [18] shares this target. The experiment in a line: qHTS assay to identify small molecule agonists of the androgen receptor (AR) signaling pathway (AID 743036; active = well fitted activation curve with a large enough effect in the signal ratio in the repeat runs, with a control signal flat, not every such curve was filed as active; the % refers to the signal ratio). The method, boiled down:
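Fluorescence from a beta-lactamase FRET substrate served as read-out in AR-UAS-bla GripTite HEK293 cells. Cells were treated with DMSO-dissolved compounds for 16 h at 37C, then with LiveBLAzer B/G substrate for 2 h at room temperature.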

Test [19] has the same target. The experiment in a line: qHTS assay to identify small molecule agonists of the androgen receptor (AR) signaling pathway using the MDA cell line (AID 743040; also: nearly all actives have a fitted effect of over 20% in size). The method, boiled down: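 Cell-based luciferase reporter: MDA-kb2, MMTV promoter (AR + GR response elements). 16 h compound exposure at 37C; ONE-Glo, 30 min RT, luminescence.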
For test [20] the target is unchanged. The test can be described thus: qHTS assay to identify small molecule antagonists of the androgen receptor (AR) signaling pathway using the MDA cell line (AID 743042; also: nearly all actives have a fitted effect of over 55% in size). The method, boiled down:
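MDA-kb2 cells (human breast carcinoma, stably carrying an MMTV-luciferase reporter responsive to AR and GR) were plated at 3,000 cells/well and preincubated 5 hr at 37C, then given compound plus R1881 agonist for 16 h. ONE-Glo luminescence was read.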

Androgen receptor (Homo sapiens), sequence (P10275 whole entry, looked up): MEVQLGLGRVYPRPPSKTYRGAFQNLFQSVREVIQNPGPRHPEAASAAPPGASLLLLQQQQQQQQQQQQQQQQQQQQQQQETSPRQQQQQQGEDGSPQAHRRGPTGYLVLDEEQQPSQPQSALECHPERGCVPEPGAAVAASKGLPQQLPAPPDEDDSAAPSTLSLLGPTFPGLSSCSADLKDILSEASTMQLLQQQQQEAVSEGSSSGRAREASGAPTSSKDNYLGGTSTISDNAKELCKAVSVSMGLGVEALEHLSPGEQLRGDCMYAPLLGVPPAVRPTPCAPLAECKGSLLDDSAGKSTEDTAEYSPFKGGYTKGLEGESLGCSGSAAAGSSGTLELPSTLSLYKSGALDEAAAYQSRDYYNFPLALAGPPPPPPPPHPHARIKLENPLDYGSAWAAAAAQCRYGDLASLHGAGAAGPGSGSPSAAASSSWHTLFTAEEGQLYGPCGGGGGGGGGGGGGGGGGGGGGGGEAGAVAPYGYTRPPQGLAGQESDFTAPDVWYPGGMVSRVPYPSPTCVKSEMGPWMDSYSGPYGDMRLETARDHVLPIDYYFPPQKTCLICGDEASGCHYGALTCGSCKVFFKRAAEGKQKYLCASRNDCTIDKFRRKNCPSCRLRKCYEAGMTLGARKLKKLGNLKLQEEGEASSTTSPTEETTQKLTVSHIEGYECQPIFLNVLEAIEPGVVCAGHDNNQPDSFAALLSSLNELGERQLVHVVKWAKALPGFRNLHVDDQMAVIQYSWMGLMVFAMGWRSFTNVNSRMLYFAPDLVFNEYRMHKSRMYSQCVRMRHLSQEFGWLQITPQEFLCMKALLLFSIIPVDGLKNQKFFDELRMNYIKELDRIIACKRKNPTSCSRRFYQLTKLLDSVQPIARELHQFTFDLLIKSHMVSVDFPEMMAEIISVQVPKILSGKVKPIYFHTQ
Glucocorticoid receptor (Homo sapiens), sequence (P04150 whole entry, looked up): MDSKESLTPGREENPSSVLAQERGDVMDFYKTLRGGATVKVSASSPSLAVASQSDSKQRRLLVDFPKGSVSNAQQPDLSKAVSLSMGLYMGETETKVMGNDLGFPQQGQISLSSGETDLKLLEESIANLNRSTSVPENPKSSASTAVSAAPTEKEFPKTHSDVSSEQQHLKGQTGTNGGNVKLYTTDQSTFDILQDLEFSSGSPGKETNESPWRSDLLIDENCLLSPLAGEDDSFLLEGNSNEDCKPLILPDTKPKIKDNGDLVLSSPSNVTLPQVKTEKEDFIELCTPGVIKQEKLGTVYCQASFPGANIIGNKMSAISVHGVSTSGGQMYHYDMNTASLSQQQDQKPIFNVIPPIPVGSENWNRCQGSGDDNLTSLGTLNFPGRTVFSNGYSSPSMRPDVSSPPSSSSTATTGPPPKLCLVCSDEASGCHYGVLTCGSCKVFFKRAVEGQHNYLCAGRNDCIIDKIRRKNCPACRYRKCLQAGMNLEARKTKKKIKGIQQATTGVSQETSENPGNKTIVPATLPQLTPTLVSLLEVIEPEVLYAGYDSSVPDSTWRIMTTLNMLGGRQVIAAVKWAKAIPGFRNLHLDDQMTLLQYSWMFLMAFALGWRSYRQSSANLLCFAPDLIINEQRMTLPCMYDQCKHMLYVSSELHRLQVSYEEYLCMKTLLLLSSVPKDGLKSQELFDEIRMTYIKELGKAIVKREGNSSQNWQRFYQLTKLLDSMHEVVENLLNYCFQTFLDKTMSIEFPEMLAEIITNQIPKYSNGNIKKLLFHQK

For `COc1ccc(C2(C#N)CCC(C(=O)O)CC2)cc1OC1CCCC1` (configuration not stated), the Potency entry in test [1], in [2], in test [3], in test [4], in test [5] and in test [7] was “inactive” in each case. The Potency result in test [9], in test [10], in [11], in test [12], in [13] and in test [14] was “inactive” throughout. For the same molecule, the Potency result in test [15] was “inactive”. Besides, the molecule was classed as inactive in [6] and in test [8].

Consider `Cc1ncc(C[n+]2csc(CCOP(=O)(O)OP(=O)(O)O)c2C)c(N)n1`, for which the Potency result in test [1], in [2], in test [3], in test [4], in test [5] and in test [7] was “inactive” each time. Besides, the Potency result in [9], in [10], in test [11], in test [12], in test [14] and in test [16] was “inactive” in each case. The Potency result in test [17], in test [18], in test [19], in test [15] and in [20] was “inactive” in each case. Besides, the molecule was called inactive in test [6] and in test [8].

As for `CC1CCC(NC(=O)N(CCCl)N=O)CC1` (configuration not stated), the Potency result in test [1], in test [2], in [3], in [4], in [5] and in [7] was “inactive” each time. Moreover, the Potency result in test [9], in [10], in test [11], in test [12], in test [13] and in [14] was “inactive” each time. The Potency result in test [16] and in test [15] was “inactive” each time. For the same molecule, the call in test [6] and in test [8] was inactive.

As to `CCOC(=O)C1=C[C@@H](OC(CC)CC)[C@H](NC(C)=O)[C@@H](N)C1`, the Potency entry in [1], in [2], in test [3], in [4], in [5] and in test [7] was “inactive” each time. Besides, the Potency entry in test [9], in test [10], in test [11], in test [12], in test [14] and in test [16] was “inactive” each time. Moreover, the Potency result in test [15] was “inactive”. Also, the call in test [6] and in [8] was inactive.

For the molecule `C[C@]12CCC(=O)C[C@@H]1CC[C@@H]1[C@@H]2CC[C@]2(C)C=CC[C@@H]12`, the Potency entry in test [1], in test [2], in [3], in [4], in test [5] and in test [7] was “inactive” each time. The Potency entry in test [9], in test [10], in test [11], in test [12], in test [13] and in test [16] was “inactive” throughout. Besides, in test [15], the Potency result was “inactive”. In addition, the molecule was called inactive in test [6] and in test [8].

For `CCN(CC)Cc1cc(Nc2ccnc3cc(Cl)ccc23)ccc1O`, the Potency entry in test [1], in test [2], in test [3], in test [4], in test [5] and in [7] was “inactive” each time. Besides, the Potency result in [9], in [10], in test [11], in test [19] and in test [20] was “inactive” throughout. Besides, the result in test [6] and in test [8] was inactive. The Potency in test [12] is 7.17 µM (active); in [13] it was 7.17 µM (active); in [14] it was 8.04 µM (active).

As for `CCC(C)C(C(=O)OCC[N+](C)(CC)CC)c1ccccc1` (configuration not stated), the Potency result in test [1], in test [2], in test [3], in test [4], in test [5] and in test [7] was “inactive” throughout. Further, the Potency result in [9], in test [10], in [11], in test [16] and in test [15] was “inactive” throughout. The call in [6] and in [8] was inactive. For the same molecule, the values for the Potency in test [12], in test [13] and in test [14] were 29.8 µM (active), 29.8 µM (active) and 26.6 µM (active), respectively.
